The target in assay [1] is 6-phosphogluconate dehydrogenase, decarboxylating (Homo sapiens) (UniProt P52209). The experiment in a line: inhibition of human phosphogluconate dehydrogenase – biochemical, recombinant enzyme, NADPH absorbance, primary screen (AID 1159550;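 active means at least 20% inhibition of 6-phosphogluconate dehydrogenase activity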). The conditions noted are these: recombinant 6PGD, NADPH absorbance 341 nm; at 10 µM; stronger effect = higher value.
Assay [2] can be described thus: EMT-state selective cytotoxicity in co-culture – imaging, PC-3E GFP, TEM4-18 mCherry, primary screen (AID 1345086;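 active means compounds killing one labelled cell type while sparing the other, by normalised counts and ratio limits, not self-fluorescent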;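 on all read-outs here: cells exposed to compound for 72 h before imaging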;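 on red/green cell ratio (normalised): normalised mesenchymal count divided by normalised epithelial count so high means epithelial killing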). The conditions noted are these: PC-3E GFP / TEM4-18 mCherry co-culture, imaging cell counts, at 1 µM; for red/green cell ratio (normalised): actives lie on both sides, counts scaled to control wells, 1 = unselective.
Assay [3] addresses NAD(+) hydrolase SARM1 (Homo sapiens) (UniProt Q6SZW1). The experiment in a line: blocking NAD cleavage by SARM1 SAM-TIR – cell lysate, NAD-Glo luminescence (AID 1508614;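 active means compound whose remaining NAD level is above about 45 nM, limit read from the data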). The conditions noted are these: SAM-TIR HEK293T lysate NADase, at 1 µM, stronger effect = higher value.
Assay [4] in a line: P. berghei load reduction in hepatocytes – cell-based, HepG2, luciferase luminescence, HepG2 viability, primary screen (AID 624349).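 Further: 100% = mean of DMSO negative control wells on the same plate.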 The conditions noted are these: P. berghei liver stage in HepG2, luciferase luminescence, concentration not given here; parasite load remaining: stronger effect = lower value; viability: measured here: HepG2 viability without parasites.
Assay [5] can be described thus: viability loss with induced miR-34 in A549 – imaging, A549 dox-inducible miR-34, nuclei and caspase counts, primary screen (AID 1347080;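 active means compounds whose cell count with miR-34 switched on is under 0.7 times the count with it off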). The conditions noted are these: A549 miR-34 inducible, Hoechst nuclei count, 48 h.
Assay [6] in a line: blockers of polyQ-driven CASP3 activation – cell-based (AID 1583). The conditions noted are these: polyglutamine-induced caspase-3 activation, cell assay; stronger effect = higher value;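 tested at 10 µM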.
A short description of assay [7]: yeast 75Q aggregation reduction – 75Q-TubU reporter (AID 1593). The conditions noted are these: Yeast 75Q polyglutamine aggregation reporter.
Assay [8] can be described thus: restoration of touch response, mutant HTT neurons – whole organism, C. elegans mechanosensory neurons, N-terminal huntingtin (AID 1599). The conditions noted are these: C. elegans polyQ-huntingtin mechanosensory neurons, stronger effect = higher value.
Assay [9] is described as follows: blockers of cytochrome c efflux from mitochondria – biochemical, purified mitochondria (AID 1603).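 Further: mouse liver mitochondria challenged with calcium chloride; signal normalized to the plate average as 100%.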 The conditions noted are these: stronger effect = lower value.
Assay [10] in a line: polyglutamine aggregate formation blockers (AID 1604). The conditions noted are these: polyglutamine-induced protein aggregation inhibition assay; stronger effect = higher value; tested at 2.5 µM.
Assay [11] is described as follows: glutamate transport activators, MN-1 cells, MN-1 cell line (AID 1612).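 Further: tested at 1 µM final; 0% = mean of DMSO vehicle wells on each plate; positive means more glutamate uptake than control and negative means less.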 The conditions noted are these: MN-1 motor neuron cells, stronger effect = higher value.
The nature of assay [12]: GFP-Q80 aggregate reduction, neuronal-like cells, cell-based, NGF-treated PC12, GFPQ80 (AID 1614).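 Further: lower means fewer inclusions and 0 means no inclusions at all.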 The conditions noted are these: PC12 NGF-treated GFP-polyQ80 inclusion reduction.
Assay [13] can be described thus: 75Q-TubH aggregate inhibition, S. cerevisiae, yeast (AID 1616). The conditions noted are these: S. cerevisiae 75Q-TubH polyglutamine aggregation suppression; stronger effect = higher value.
The target in assay [14] is Mitogen-activated protein kinase 7 (Homo sapiens) (UniProt Q13164). The experiment in a line: Gal4-ERK5 driven luciferase induction – cell-based, HTS, primary screen (AID 1508626;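 active means luciferase signal above three times the same-plate solvent-only control wells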;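 further: luciferase driven by Gal4-ERK5 fusion binding five Gal4 sites before minimal TATA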). The conditions noted are these: HeLa Gal4-ERK5 transactivation, 18 h, at 5 µM, stronger effect = higher value.
The nature of assay [15]: galactose survival enhancers in mitochondrial complex I cybrids – cell-based, galactose medium, ATP luminescence, primary screen (AID 1645843;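 active means z-score of at least 1.8 in each of two replicates, scored against plate mean and spread of sample wells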;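 further: positive z means more ATP and so rescue of galactose-driven cybrid death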). The conditions noted are these: complex I mutant cybrid cells, 72 h, stronger effect = higher value.
[16] abbreviates: measured here: epithelial PC-3E GFP cell survival.
Setting [17] is: measured here: mesenchymal TEM4-18 mCherry cell survival.
Where [18] appears, read: stronger effect = lower value, cell number ratio, induced over uninduced.
[19] abbreviates: measured here: relative caspase fold change +Dox/-Dox.
[20] abbreviates: measured here: total cells with miR-34 induction, stronger effect = lower value.
Where [21] appears, read: measured here: total cells without miR-34 induction.

Each structure is given as a SMILES string. Several values for one entry are separate records, joined by “and”; a condition that tells them apart may be missing. Identical values can stand only once. For part of these data: Entries with a potency or affinity are not part of this list. Activity calls are given as the source filed them. Unless noted, no stated cut-off is given here; in the data, active means parasite load remaining mostly below about 12% (no sharp cut-off); inactive means mostly above about 10%.

Chain of NAD(+) hydrolase SARM1 (Homo sapiens) (Q6SZW1 whole entry, looked up): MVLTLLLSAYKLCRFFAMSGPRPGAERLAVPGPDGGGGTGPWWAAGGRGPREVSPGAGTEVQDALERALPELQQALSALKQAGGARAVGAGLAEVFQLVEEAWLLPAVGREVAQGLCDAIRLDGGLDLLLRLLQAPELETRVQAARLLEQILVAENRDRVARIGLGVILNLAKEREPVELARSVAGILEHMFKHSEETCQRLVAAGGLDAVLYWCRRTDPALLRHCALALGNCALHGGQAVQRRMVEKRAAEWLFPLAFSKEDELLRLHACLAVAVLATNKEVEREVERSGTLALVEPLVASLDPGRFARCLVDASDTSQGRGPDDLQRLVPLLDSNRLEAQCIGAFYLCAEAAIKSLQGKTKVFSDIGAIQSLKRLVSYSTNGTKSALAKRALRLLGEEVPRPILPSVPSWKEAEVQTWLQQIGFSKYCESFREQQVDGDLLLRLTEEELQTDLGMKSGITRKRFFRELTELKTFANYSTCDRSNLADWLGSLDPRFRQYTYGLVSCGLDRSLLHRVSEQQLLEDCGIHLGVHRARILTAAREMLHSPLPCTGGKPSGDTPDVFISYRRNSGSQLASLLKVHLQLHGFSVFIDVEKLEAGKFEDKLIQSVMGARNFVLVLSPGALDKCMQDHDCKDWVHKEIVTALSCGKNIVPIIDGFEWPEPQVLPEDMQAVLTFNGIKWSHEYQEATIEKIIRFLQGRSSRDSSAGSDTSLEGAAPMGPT
Chain of Mitogen-activated protein kinase 7 (Homo sapiens) (Q13164 whole entry, looked up, the tested form may be a part): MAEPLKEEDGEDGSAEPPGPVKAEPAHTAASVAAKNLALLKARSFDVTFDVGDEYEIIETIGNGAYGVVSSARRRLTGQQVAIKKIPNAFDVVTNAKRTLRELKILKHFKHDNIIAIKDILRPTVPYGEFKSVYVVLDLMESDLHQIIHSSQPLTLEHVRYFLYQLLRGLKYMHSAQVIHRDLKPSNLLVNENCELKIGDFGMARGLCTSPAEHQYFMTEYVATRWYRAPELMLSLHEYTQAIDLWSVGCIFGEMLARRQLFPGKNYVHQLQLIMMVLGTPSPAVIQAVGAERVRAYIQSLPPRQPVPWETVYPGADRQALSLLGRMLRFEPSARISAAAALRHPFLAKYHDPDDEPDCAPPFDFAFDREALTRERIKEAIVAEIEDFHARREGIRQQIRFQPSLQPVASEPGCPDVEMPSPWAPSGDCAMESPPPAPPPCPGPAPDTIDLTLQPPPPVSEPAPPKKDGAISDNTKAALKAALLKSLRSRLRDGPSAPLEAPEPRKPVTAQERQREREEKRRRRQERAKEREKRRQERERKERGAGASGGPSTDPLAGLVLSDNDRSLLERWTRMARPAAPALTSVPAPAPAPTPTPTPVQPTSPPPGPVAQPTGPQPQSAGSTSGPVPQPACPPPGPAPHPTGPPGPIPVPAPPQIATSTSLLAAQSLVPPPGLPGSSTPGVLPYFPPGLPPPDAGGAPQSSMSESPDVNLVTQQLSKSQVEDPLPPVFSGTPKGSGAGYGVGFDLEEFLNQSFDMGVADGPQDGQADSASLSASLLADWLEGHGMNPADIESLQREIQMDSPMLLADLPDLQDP
Chain of 6-phosphogluconate dehydrogenase, decarboxylating (Homo sapiens) (P52209 whole entry, looked up): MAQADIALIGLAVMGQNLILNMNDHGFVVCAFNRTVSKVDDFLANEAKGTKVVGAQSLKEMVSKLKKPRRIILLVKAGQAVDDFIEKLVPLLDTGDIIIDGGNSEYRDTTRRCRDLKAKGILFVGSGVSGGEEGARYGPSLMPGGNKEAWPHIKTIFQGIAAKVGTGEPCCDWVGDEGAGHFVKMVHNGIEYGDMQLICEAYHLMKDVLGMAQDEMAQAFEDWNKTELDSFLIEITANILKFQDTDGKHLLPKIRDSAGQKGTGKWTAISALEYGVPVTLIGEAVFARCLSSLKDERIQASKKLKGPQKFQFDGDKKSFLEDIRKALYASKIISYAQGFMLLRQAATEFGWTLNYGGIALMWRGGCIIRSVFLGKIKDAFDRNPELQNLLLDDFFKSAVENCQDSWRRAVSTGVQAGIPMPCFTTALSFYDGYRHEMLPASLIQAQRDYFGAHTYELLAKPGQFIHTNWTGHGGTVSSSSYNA

What is called inhibition is the drop in the measured response relative to a control, in per cent. For the molecule `NC[C@@H]1CC[C@@H](N)[C@@H](O[C@H]2[C@H](O)[C@@H](O[C@H]3O[C@H](CO)[C@@H](O)[C@H](N)[C@H]3O)[C@H](N)C[C@@H]2N)O1`, the inhibition in assay [1] is -2.83% (inactive). In addition, the red/green cell ratio (normalised) in assay [2] is 1.19 (inactive). Further, the normalised cell number in assay [2] (setting [16]) is 0.9; in [2] (setting [17]) it was 1.07. The remaining NAD in assay [3] is 10 nM (inactive).
By viability is commonly meant a read-out of living cells in per cent, often relative to untreated cells. Take `COc1ccc2c(c1OC)C(=O)O[C@H]2[C@H]1c2c(cc3c(c2OC)OCO3)CCN1C`: the parasite load remaining in assay [4] was 93.3% (inactive) and 73.1% (inactive). In [4], the viability was 64.7% and 94.8%. For the same molecule, the inhibition in assay [1] is 4.17% (inactive). The red/green cell ratio (normalised) in assay [2] was 1.15 (inactive). The normalised cell number amounted to 1.08 in [2] (setting [16]) and 1.24 in assay [2] (setting [17]). Moreover, the values for the fold change in assay [5] (setting [18]) and in assay [5] (setting [19]) were 0.877 (inactive) and 1.33, respectively. Further, the cell count in [5] (setting [20]) stood at 8940; in [5] (setting [21]), 10200.
For `CN1C(CC(=O)c2ccccc2)CCCC1CC(O)c1ccccc1` (stereo unspecified), the inhibition in assay [6] was 17.8%; in assay [1], -10.3% (inactive). Also, the score in [7] is 1.4. In [8], this molecule registered a rescue above control of -4.31. For the same molecule, the cytochrome c release ratio in assay [9] stood at 0.5. The inhibition of aggregation in assay [10] amounted to 65.4%. Besides, the glutamate uptake change in [11] was 3.53%. Moreover, in [12], the inclusion score is 2. In assay [13], the aggregation suppression score worked out at 1.27. For the same molecule, the parasite load remaining in assay [4] is 97.3% (inactive). The same molecule gave a viability in assay [4] of 69.7%. The red/green cell ratio (normalised) in [2] was 1.04 (inactive). For the same molecule, the results for the normalised cell number in assay [2] (setting [16]) and in [2] (setting [17]) were 0.88 and 0.92, respectively. Further, the fold change in [5] (setting [18]) is 0.965 (inactive); in assay [5] (setting [19]), 1.77. In addition, the cell count in assay [5] (setting [20]) was found to be 10200; in assay [5] (setting [21]), 10600. In addition, in assay [3], the remaining NAD was 10 nM (inactive). Further, the luciferase signal in assay [14] was 268 AU (active). Moreover, the z-score in assay [15] is 0.16 (inactive).
For the molecule `O=c1[nH]c(=O)n(C2C[C@H](O)[C@@H](CO)O2)cc1C(F)(F)F` (stereo partly specified), the parasite load remaining in [4] was 74% (inactive) and 246% (inactive) and 30.9% (inactive). For the same molecule, the viability in assay [4] was 71.7% and 82.9% and 99%. Moreover, the inhibition in assay [1] was 10.3% (inactive). In [2], the red/green cell ratio (normalised) is 1.34 (inactive). In addition, the values for the normalised cell number in assay [2] (setting [16]) and in assay [2] (setting [17]) were 0.93 and 1.25, respectively. In addition, the fold change was 1.06 (inactive) and 0.925 (inactive) in [5] (setting [18]); 0.737 and 3.77 in assay [5] (setting [19]). Moreover, the cell count in [5] (setting [20]) was 2260 and 12300; in assay [5] (setting [21]), 2140 and 13300.
Regarding `CC(=O)Nc1ccc(OC(=O)c2ccccc2O)cc1`, the inhibition in assay [6] was -0.86%; in assay [1], -12.6% (inactive). The score in assay [7] stood at 0.55. Further, the rescue above control in assay [8] was found to be 4.5. In addition, the cytochrome c release ratio in [9] is 1.29. In addition, the inhibition of aggregation in assay [10] is 92.3%. In [11], the glutamate uptake change is 0.86%. Further, the inclusion score in assay [12] stood at 2. Besides, the aggregation suppression score in assay [13] worked out at 0.54. Besides, the parasite load remaining in assay [4] is 50.3% (inactive). The molecule further showed a viability in assay [4] of 71.4%. Moreover, the red/green cell ratio (normalised) in assay [2] was 0.93 (inactive). Besides, the values for the normalised cell number in assay [2] (setting [16]) and in assay [2] (setting [17]) were 1.16 and 1.08, respectively. Also, the remaining NAD in assay [3] was 10 nM (inactive). In addition, in assay [14], the luciferase signal was 40 AU (inactive).
With `CC1=C(/C=C/C(C)=C/C=C/C(C)=C/CO)C(C)(C)CCC1`, the inhibition is 25.6% in [6] and -7.77% (inactive) in assay [1]. For the same molecule, the score in assay [7] is -0.82. For the same molecule, the rescue above control in assay [8] turned out to be 28.1. Also, the cytochrome c release ratio in [9] came to 1.19. This molecule came in with an inhibition of aggregation in assay [10] of 88.9%. Moreover, in assay [11], the glutamate uptake change is -6.81%. For the same molecule, in [13], the aggregation suppression score amounted to 0.11. The parasite load remaining in [4] is 115% (inactive) and 48.9% (inactive). For the same molecule, in assay [4], the viability was 69.5% and 99.6%. In assay [2], the red/green cell ratio (normalised) is 1.32 (inactive). For the same molecule, the normalised cell number was 0.9 in assay [2] (setting [16]) and 1.18 in [2] (setting [17]). The fold change was 0.915 (inactive) in [5] (setting [18]) and 2.67 in assay [5] (setting [19]). The values for the cell count in [5] (setting [20]) and in assay [5] (setting [21]) were 11800 and 12800, respectively. Moreover, the remaining NAD in assay [3] was 10 nM (inactive). Further, the luciferase signal in assay [14] is 48 AU (inactive).

Values taken from PubChem BioAssay.
